High-throughput results (PubChem)
Rows were chosen to be rich in hits. Some 7.3% of all compounds tested hit in one or more screens of this group.
Rab9 prom act = qHTS Assay for Rab9 Promoter Activators | Huh7 Rab9 promoter-luciferase reporter, luminescence, 24 h | Potency, µM (series often up to 9.22 µM), inactives show at the top dose activation, negative = inhibition, usual class: activators | actives 2.8% (n = 320,000); note: % of control where 0% means no effect; nearly all actives have a fitted effect of over 60% in size
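Cell-based reporter: Huh7 stable for Rab9 promoter-driven luciferase, plated in reduced-serum medium with 10% FBS at 1500 cells/well, compound-treated 24 h at 37 °C, luminescence read after 10 min reagent.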
ELG1 genotoxic = qHTS screen for small molecules that induce genotoxicity in human embryonic kidney (HEK293T) cells expressing luciferase-tagged ELG1 | HEK293T ELG1-luciferase reporter, luminescence, 16 h | AID 504466, 2011 | actives 1.3% (n = 330,000) | Potency, µM (doses to about 46 µM), inactives show at the highest dose activity change, positive = activation, hits mostly activators; note: % of control where 0% means no effect; nearly all actives have a fitted effect of over 60% in size
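Cells (2,000/well) expressing the ELG1-luciferase fusion are dosed by pin tool and kept 16 hr at 37 °C, 5% CO2. Signal comes from ONE-Glo luciferase reagent after 30 min at room temperature.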
uPA surface inh = qHTS for Inhibitors of Cell Surface uPA Generation; cell surface uPA generation assay, qHTS; Potency, µM (doses to about 38.3 µM), for inactives: top-dose activity change, negative = inhibition, hits mostly inhibitors; actives 0.31% (n = 330,000); AID 540303, 2011; active = well fitted inhibition curve with a large enough effect; inconclusive = small, poorly fitted or top-dose-only effect; inactive = no such curve, though single readings can be large or run the other way; tested in mouse RAW 264.7 cells; note: % is set by controls: 0 for no effect and ±100 for the full control effect; nearly all actives have a fitted effect of over 55% in size
SMN2 splice up = qHTS Assay for Enhancers of SMN2 Splice Variant Expression. HEK293 SMN2-luciferase splicing reporter, luminescence, 30-36 h. Potency, µM (top dose mostly 46.1 µM), without a hit: top-dose activity change, positive = activation, usual class: activators. actives 2.8% (n = 210,000). AID 1458, 2008; note: % of control where 0% means no effect; nearly all actives have a fitted effect of over 55% in size
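HEK293 cells carry an SMN2 minigene-luciferase reporter in which exon 7 inclusion puts luciferase in frame. Cells were seeded at 2000 cells/well, attached for 10-12 hours, then exposed to compounds for 30-36 hours at 37C before ONE-Glo luminescence.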
FLuc modulator = qHTS profiling assay for firefly luciferase inhibitor/activator using purifed enzyme and Km concentrations of substrates (counterscreen for miR-21 project); Luciferin 4-monooxygenase (Photinus pyralis), P08659; actives 6.9% (n = 360,000); purified FLuc, Km substrates, luminescence inhibition; Potency, µM (highest dose often 57.5 µM), inactives show top-dose activity change, negative = inhibition, most hits filed as inhibitors;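 note: plate controls were vehicle for no effect and reference inhibitor for full effect; nearly all actives have a fitted effect of over 55% in size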
Target sequence (P08659 whole entry, looked up): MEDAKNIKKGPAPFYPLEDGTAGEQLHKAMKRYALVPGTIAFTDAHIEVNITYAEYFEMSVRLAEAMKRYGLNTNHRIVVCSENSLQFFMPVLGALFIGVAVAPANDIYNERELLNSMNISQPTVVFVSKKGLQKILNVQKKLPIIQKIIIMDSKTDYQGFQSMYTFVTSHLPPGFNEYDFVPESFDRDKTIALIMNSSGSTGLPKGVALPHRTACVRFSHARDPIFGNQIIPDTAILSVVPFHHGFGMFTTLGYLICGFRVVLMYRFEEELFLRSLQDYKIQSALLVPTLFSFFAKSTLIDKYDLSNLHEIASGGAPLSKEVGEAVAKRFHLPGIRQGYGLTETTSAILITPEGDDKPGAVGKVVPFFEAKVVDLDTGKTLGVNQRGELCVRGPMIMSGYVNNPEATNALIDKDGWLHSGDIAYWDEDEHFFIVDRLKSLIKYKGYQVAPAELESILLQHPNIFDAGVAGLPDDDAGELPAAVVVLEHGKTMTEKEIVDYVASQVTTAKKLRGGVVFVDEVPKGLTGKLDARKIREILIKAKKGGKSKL
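Purified P. pyralis luciferase, 10 nM final, with Km-level 10 uM D-luciferin and 10 uM ATP in 50 mM Tris acetate pH 7.5, 10 mM Mg acetate, 0.01% Tween-20, 0.05% BSA; 6-point qHTS titration about 60 µM downward; luminescence read.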
NPC1 promoter act = qHTS Assay for NPC1 Promoter Activators; Huh7 NPC1 promoter luciferase reporter, 24 h; Potency, µM (highest dose often 9.22 µM), for the others: top-dose activation, hits mostly activators; actives 2.4% (n = 320,000); AID 485313, 2010; note: % of control where 0% means no effect; nearly all actives have a fitted effect of over 60% in size
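Luciferase expression driven by the NPC1 promoter was measured in stably transfected Huh7 cells after a 24 h compound incubation, using a luciferase reagent and a luminescence read.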
* hit, by the source's call; ? = inconclusive; / = no result shown; [ ] = another dose, or the depositor's remark. Unless noted, calls come from the whole dose curve; as a rule, active = well fitted curve in the direction sought with a large enough effect; inconclusive = small, poorly fitted or top-dose-only effect, or another doubt; inactive = no such curve, though single readings can be large; an effect the other way counts as inactive or inconclusive. Potency is the fitted concentration of half-maximal effect.

SMILES	Rab9 prom act	ELG1 genotoxic	uPA surface inh	SMN2 splice up	FLuc modulator	NPC1 promoter act
O=C(NCCCN1CCOCC1)c1cc(-c2ccc(Br)cc2)nc2ccccc12	-2%	-8%	?	/	?	1%
CCN(CC)CCCN(c1ccccc1)C1Cc2ccccc2C1	-25%[46.1 µM]	/	/	/	/	-14%[46.1 µM]
Cc1cc(C)n(-c2ccc(C(=O)Nc3nnc(C)s3)cc2)n1	?	?	-4%	2%	13µM*	13%
O=C(CSc1ccccn1)C12CC3CC(CC(C3)C1)C2	1%	-3%	-2%	-7%	-18%	-6%
Cc1c(C(=O)Nc2ccncc2)sc2nc(-c3ccccc3)cn12	-7%	0%	?	-75%	-8%	0%
CC(=O)Nc1cc2nn(-c3ccccc3)nc2cc1C	0.56µM*	3.3µM*	5µM*	/	2.4µM*	0.63µM*
COc1cc2c(cc1OC)CN(C(=O)c1ccncc1)CC2	-2%	0%	-4%	/	-1%	4%
CCOC(=O)Cn1c(=O)n(-c2ccccc2OC)c2nc(-c3ccccc3)nc(C(N)=O)c21	/	/	/	/	-1%	/
Cc1nc(C)c(-c2csc(Nc3ccc(O)cc3C)n2)s1	-2%	6%	-4%	/	3%	-2%
c1ccc2c(c1)[nH]c1c(N3CCOCC3)ncnc12	1%	-5%	-7%	-46%	0%	1%
CCOC(=O)c1ccc(-n2c(N)c(C(=O)OC)c3nc4ccccc4nc32)cc1	/	/	/	/	3%	/
CC(C)Oc1ccc(C(=O)Nc2ccc(NC(=O)c3ccco3)c(Cl)c2)cc1	?	2%	-10%	-10%	0.54µM*	?
Cc1c(Cl)cccc1NC(=O)Cn1c(=O)n(Cc2ccco2)c(=O)c2oc3ccccc3c21	/	/	/	/	0%	/
O=C(CN1C(=O)c2ccccc2S1(=O)=O)N1CCCCC1	2.5µM*	16µM*	-1%	/	2%	?
Cc1cc(C(=O)COC(=O)c2cc(O)c3ccccc3c2O)c(C)n1CC1CCCO1 (stereo not drawn)	13%	2%	-3%	1%	19µM*	8%
CN(C)c1ccc(C(=O)OCC(=O)c2cccs2)cc1	1.8µM*	8.2µM*	3%	6.3µM*	3.4µM*	3.5µM*
COc1ccc(OC)c(CNC(=O)c2c(C)oc3ncn(CC(C)C)c(=O)c23)c1	/	/	/	/	-8%	/
c1coc(C2Nc3cccc4cccc(c34)N2)c1	18%	-3%	/	17%	27µM*	8%
COc1cccc(Nc2cc(C)c3ccccc3n2)c1	-3%[1.84 µM]	?	-7%	/	24µM*	25%
COc1cc(OC)cc(-n2nnnc2SCC(=O)Nc2nc3c(s2)CCCC3)c1	-1%	0%	-11%	3%	-2%	-1%
Cc1cc2nc(-c3ccc(SCC(=O)Nc4ccc5c(c4)OCCO5)nc3)[nH]c2cc1C	4µM*	?	?	?	0.34µM*	2.8µM*
CC(=O)OC1CC(OC(C)=O)[C@]2(C)C(CC(OC(C)=O)[C@]3(C)C2CC[C@@]2(C)C(c4ccoc4)OC(=O)C4O[C@]432)C1(C)C (stereo partly drawn)	/	/	/	-43%	/	/
